# IL-1B inflam inh: blocks inflammasome-driven IL-1 beta release; THP-1 LPS/ATP IL-1B secretion, AlphaLISA, 16 h; active compounds read low; activity change, % at 57.5 µM; hit rate 4.7% among 360,000; AID 743279; in the data active = activity change below about -50%; inconclusive = mostly about -30% to -49%
#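 Secreted IL-1B measured by AlphaLISA bead assay after 16 h compound exposure of THP-1 cells; compounds (final up to 57.5 uM) added 1 h before LPS (250 ng/mL) and ATP (1.25 mM) stimulation; lower signal means less secretion.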
# TDP1 cell noCPT: qHTS for Inhibitors of human tyrosyl-DNA phosphodiesterase 1 (TDP1): qHTS in cells in absence of CPT; Potency, µM (top dose mostly 46.2 µM), for the others: top-dose activity change, negative = growth inhibition, actives largely listed as inhibitors; DT40 Tdp1-/- hTDP1 cells, no CPT, ATP luminescence, 48 h; hit rate 15% among 420,000; note: potency is the fitted concentration of half-maximal effect; nearly all actives have a fitted effect of over 55% in size
#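 Luminescent ATP content (CellTiter-Glo) served as the growth readout. Knockout chicken DT40 cells expressing human TDP1 were exposed to compounds without camptothecin for a minimum 48 hr at 37 °C.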
# TDP1 cell CPT: DT40-hTDP1 cell growth loss with CPT; chicken DT40 Tdp1-/-;hTDP1 cells + 20 nM CPT, ATP luminescence, 48 h; Potency, µM (top dose mostly 46.2 µM), for inactives: top-dose activity change, negative = growth inhibition, hits mostly inhibitors; hit rate 12% among 420,000; note: potency is the fitted concentration of half-maximal effect; nearly all actives have a fitted effect of over 55% in size
#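 Chicken DT40 Tdp1-/- cells stably complemented with human TDP1 were seeded at 400 cells/well in medium containing 20 nM camptothecin, exposed to pin-transferred compounds, and grown at 37 °C for at least 48 hr. Viability was read as ATP luminescence.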
# Six1-Eya2 inh: inhibitors of human Six1/Eya2 interaction | Q15475+O00167 | AlphaScreen GST-Six1/His-Eya2 binding, biochemical; active compounds read low | activity change, % (concentration not given with the values) | hit rate 0.56% among 360,000 | AID 651725; in the data active = activity change below about -65%; inconclusive = mostly about -30% to -63%
# Target sequence (O00167 whole entry, looked up): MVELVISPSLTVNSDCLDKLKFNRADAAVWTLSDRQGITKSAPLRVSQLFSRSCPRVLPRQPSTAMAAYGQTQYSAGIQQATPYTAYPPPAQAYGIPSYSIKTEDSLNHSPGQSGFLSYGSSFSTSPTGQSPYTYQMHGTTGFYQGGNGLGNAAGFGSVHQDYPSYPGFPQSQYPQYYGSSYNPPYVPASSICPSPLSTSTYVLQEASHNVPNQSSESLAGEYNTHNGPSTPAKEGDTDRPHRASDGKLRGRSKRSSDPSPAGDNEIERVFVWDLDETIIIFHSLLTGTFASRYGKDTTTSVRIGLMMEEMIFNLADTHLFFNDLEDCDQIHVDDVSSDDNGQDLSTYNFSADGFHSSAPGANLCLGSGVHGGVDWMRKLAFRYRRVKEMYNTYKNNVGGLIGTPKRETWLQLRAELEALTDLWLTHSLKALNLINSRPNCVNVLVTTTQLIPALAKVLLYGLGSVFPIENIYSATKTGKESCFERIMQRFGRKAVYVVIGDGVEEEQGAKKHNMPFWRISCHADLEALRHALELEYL
# Target sequence (Q15475 whole entry, looked up): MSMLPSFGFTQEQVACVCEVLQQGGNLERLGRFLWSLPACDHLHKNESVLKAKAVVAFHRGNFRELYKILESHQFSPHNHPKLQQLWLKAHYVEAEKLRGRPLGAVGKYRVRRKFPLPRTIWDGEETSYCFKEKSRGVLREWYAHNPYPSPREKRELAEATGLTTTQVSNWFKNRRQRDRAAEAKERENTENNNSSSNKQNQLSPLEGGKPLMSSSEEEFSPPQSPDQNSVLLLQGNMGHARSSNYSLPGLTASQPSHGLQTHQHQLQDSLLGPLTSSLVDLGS
#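 AlphaScreen luminescence read after one hour at 37 °C in darkness. Pin-transferred compounds met GST-Six1 and His-Eya2 protein (5X stock 250 nM/500 nM) plus glutathione donor and Ni-chelate acceptor beads (5X, 50 ug/mL).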
# CtBP-E1A inh: inhibitors of CtBP/E1A interaction; hit rate 0.49% among 340,000; activity change, % (concentration not given with the values); AlphaScreen GST-E1A/His-CtBP binding, 1536-well; active compounds read low; in the data active = activity change below about -65%; inconclusive = mostly about -30% to -63%
#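 GST-E1A and His-tagged CtBP (125 nM each as 5X stock) were preincubated with pin-transferred compound for 2 h at 37 °C in the dark, then glutathione donor and nickel acceptor beads were added for 1 h before AlphaScreen reading.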
# TDP1 inh: blocks human tyrosyl-DNA phosphodiesterase 1 | Q9NUW8 | recombinant TDP1, AlphaScreen DNA substrate cleavage | Potency, µM (series often up to 130 µM), for inactives: at the top dose activity change, negative = inhibition, actives largely listed as inhibitors | hit rate 0.28% among 350,000 | AID 485290; note: potency is the fitted concentration of half-maximal effect; nearly all actives have a fitted effect of over 40% in size
#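 Steps: enzyme plus compound, 15 min RT; add biotin/phosphotyrosine-FITC oligonucleotide (15 nM final), react 5 min; add donor/acceptor beads (10 ug/ml final), 10 min; read AlphaScreen. Tdp1 at 1 nM final.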
# * hit, by the source's call; ? = inconclusive; · = not tested or not shown; ! = repeats disagree; [ ] = dose if it differs, or a comment. The list is not random: actives were taken first. Their share in the collection is about 18%. Unless noted, calls come from the whole dose curve; as a rule, active = well fitted curve in the direction sought with a large enough effect; inconclusive = small, poorly fitted or top-dose-only effect, or another doubt; inactive = no such curve, though single readings can be large; an effect the other way counts as inactive or inconclusive. % is set by controls: 0 for no effect and ±100 for the full control effect.
SMILES,IL-1B inflam inh,TDP1 cell noCPT,TDP1 cell CPT,Six1-Eya2 inh,CtBP-E1A inh,TDP1 inh
CCOc1ccccc1N(CC(=O)NCCSc1ccccc1)S(=O)(=O)c1ccccc1,·,10.3µM*,?,·,·,-3.1%[12.3 µM]
O=[N+]([O-])c1ccc(Sc2n[nH]c(-c3ccccc3)n2)nc1,-10.7,-7.4%,-6.5%,0.1,2.0,11.2%
CCOC(=O)N1CCN(Cc2ccc3c(c2)CN(C(=O)c2sc(C)nc2C)CCO3)CC1,·,16.4µM*,-8.4%[9.04 µM],·,·,·
c1coc(CNCc2cccs2)c1,11.5,-21.2%,-11.0%,17.9,0.8,7.7%
COc1cccc(C2c3c(oc4ccccc4c3=O)C(=O)N2CCCN2CCOCC2)c1 (configuration not stated),11.0,-28.0%,?,-2.3,-1.4,1.3%
C=CCN(C(=O)CCC(=O)Nc1cc(C)on1)C(C(=O)NC1CCCC1)c1ccc(OC)c(OC)c1 (configuration not stated),13.1,?,1.2%,2.9,0.0,-1.7%[0.0935 µM]
c1ccc2c(C3=NNC(=NC4CC4)SC3)c[nH]c2c1,-96.1*,?,?,-21.7,-11.9,4.5%
CCOC(=O)Cc1cc(=O)n2[nH]c(C)c(-c3ccccc3OC)c2n1,20.0,-7.3%,4.1%,-0.6,0.0,7.7%
COCCCNC(=O)C[C@@H]1C[C@@]2(C(=O)OC)CCCCC=C2N(CCc2ccc(OC)c(OC)c2)C1=O,23.6,?,-14.7%,11.3,0.0,·
C#CCNC(=O)C[C@@H]1C[C@@]2(C(=O)OCC)CCC=C2N(Cc2cccc3ccccc23)C1=O,-8.7,16.4µM*,?,0.3,0.6,·
Cc1snc(S(=O)(=O)Cc2c(Cl)cccc2Cl)c1C#N,16.9,-15.8%,3.7%,3.0,8.2,4.9%
CCN(CC)C(=O)c1cccc(-c2csc(C(NC(C)=O)c3ccc(F)c(F)c3)n2)c1 (configuration not stated),-28.4,?,?,0.1,1.3,·
O=C1N=C(N2CCCCC2)S/C1=C/C1=Cc2ccccc2OC1,5.4,?,?,9.1,3.8,3.7%
Cc1ccnc(NS(=O)(=O)c2ccc(NC(=O)C3CCCNC3=O)cc2)n1 (configuration not stated),-11.9,8.2%,-3.6%,0.2,6.7,3.8%
COc1cc(/C=N/Nc2ccc([N+](=O)[O-])cn2)cc(OC)c1O,78.9,?,0.5%,-20.8,-11.1,·
CC1(C)CC(N2CCC(=O)NC2=S)CC(C)(C)N1,1.3,-1.4%,4.9%,7.3,-0.7,·
CCSc1nc2c(c(=O)[nH]c(=O)n2C)n1CC(O)COc1ccc(Cl)cc1 (configuration not stated),·,9.2µM*,?,·,·,0.4%[12.3 µM]
COc1ccc(Cl)cc1NC(=O)CN(C)C(=O)c1sccc1-c1ccccc1,14.0,?,?,-6.2,·,-2.2%
O=C(COc1ccc(F)cc1)Nc1ccc(Cl)c(-c2nc3ccccc3[nH]2)c1,·,20.6µM*,?,·,·,5.7%
O=c1c2c3c(sc2n(CCN2CCCCC2)c(=O)n1Cc1ccco1)CCCCC3,-20.2,17.8µM*,12.6µM*,?,-29.4,8.6%
COc1ccc(-c2ccc3nnc(SCC(N)=O)n3n2)cc1,-6.4,0.3%,-11.0%,-9.1,5.5,0.0%
CCCCCC1CCC(c2n[nH]c(=S)n2C)CC1 (configuration not stated),3.7,2.91µM*,7.31µM*,-3.6,0.1,5.1%
CCN(CC)c1ccc(/C=C/c2cc(-c3ccccc3)c3ccccc3n2)cc1,34.1,25.9µM*,-51.2%,78.5,·,·
Cc1cc2c(n1-c1ccc(C(=O)NCCc3ccc(Cl)cc3)cc1)CCCC2,·,25.9µM*,?,·,·,8.7%
CC(C)Nc1nc2ccccc2c(=O)[nH]1,23.8,?,16.4µM*,2.2,-3.0,2.7%
SMILES,IL-1B inflam inh,TDP1 cell noCPT,TDP1 cell CPT,Six1-Eya2 inh,CtBP-E1A inh,TDP1 inh
CN(CC(=O)Nc1ccc(Cl)c(C(F)(F)F)c1)CC(=O)NC1CCCCC1,-7.3,?,16.4µM*,3.4,-15.7,-4.5%[56.1 µM]
O=C(COC(=O)Cc1cccc(C(F)(F)F)c1)Nc1ccc2[nH]c(=O)[nH]c2c1,14.6,2.4%,4.9%,-0.7,-1.7,·
O=C(NCc1cccnc1)c1cccc(S(=O)(=O)Nc2ccc(F)cc2)c1,11.5,?,?,2.4,6.2,1.4%
CCc1nc2c(OCc3cccc(OC)c3)cccn2c1N(C)C(=O)c1ccc(OC)cc1,-29.8,16.4µM*,?,-5.9,-0.5,·
CC1(c2nnc(-c3ccncc3)o2)CC(c2ccc(Cl)cc2)=NO1 (configuration not stated),-9.5,20.6µM*,20.6µM*,5.3,-27.2,·
CCNC(=S)Nc1ccc(Oc2ccccc2)cc1,-1.7,18.4µM*,?,-5.6,-0.6,·
CC(C(=O)NC1C=CS(=O)(=O)C1)N1C(=O)/C(=C\c2ccccc2)SC1=S (configuration not stated),-61.8*,?,?,-2.0,·,6.1%
Cc1ccc(C)c(N2CCN(C(=O)C3CCN(S(=O)(=O)c4ccc5[nH]c(=O)oc5c4)CC3)CC2)c1,·,25.9µM*,23.1µM*,·,·,13.6%
COc1ccc(S(=O)(=O)N(Cc2cc3cc(C)ccc3[nH]c2=O)CC2CCCO2)cc1 (configuration not stated),-15.9,20.6µM*,?,-2.3,-9.7,2.3%
Cc1cc(/C=C/c2ccccc2)nc2ccccc12,·,10µM*,?,·,·,·
O=C(CCn1c(=O)[nH]c2ccccc2c1=O)N1CCN(c2ccc(Cl)cc2)CC1,22.9,-25.4%,?,8.5,1.7,3.9%

# From PubChem
